Bioassay records deposited in PubChem BioAssay by National Center for Advancing Translational Sciences (NCATS).
Most compounds without a hit are left out; they make up all but 2.3% or so of the library.
LASV entry inh = qHTS for Inhibitors of binding or entry into cells for Lassa Virus; Lassa virus pseudotype entry inhibition, cell reporter; Potency, µM (highest dose often 37.9 µM), for inactives: at the highest dose activity change, negative = inhibition, hits mostly inhibitors; AID 540256, 2011; 300,000 tested, 1.2% active; calls by dose curve; tested in HEK293 cells; also: nearly all actives have a fitted effect of over 50% in size
AMA1-RON2 inh = qHTS for Inhibitors of AMA1-RON; Towards Development of Antimalarial Drug Lead: Primary Screen; Potency, µM (top dose mostly 58.2 µM), for inactives: at the highest dose activity change, negative = inhibition, actives largely listed as inhibitors; AlphaScreen AMA1-biotinylated RON2 peptide binding; 360,000 tested, 0.2% active; Plasmodium falciparum AMA1 (3D7) - RON2 peptide interaction;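 also: 0% = vehicle wells and -100% = peptide control; nearly all actives have a fitted effect of over 45% in size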
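AMA1 (3D7) with his tag at 25 nM final met compounds first, then biotinylated RON2 peptide at 25 nM; detection used donor plus acceptor beads, 10 µg/mL apiece, read by AlphaScreen after 30 min at room temperature.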
AmpC inh detg = qHTS Inhibitors of AmpC Beta-Lactamase (assay with detergent) | AmpC hydrolysis of nitrocefin, absorbance 480 nm, 0.01% Triton | Potency, µM (doses to about 114 µM), inactives show at the top dose activity change, negative = inhibition, hits mostly inhibitors | 370,000 tested, 0.041% active;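 also: 0% = no-compound wells and -100% = no-enzyme wells; nearly all actives have a fitted effect of over 25% in size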
Target sequence (P00811 whole entry, looked up): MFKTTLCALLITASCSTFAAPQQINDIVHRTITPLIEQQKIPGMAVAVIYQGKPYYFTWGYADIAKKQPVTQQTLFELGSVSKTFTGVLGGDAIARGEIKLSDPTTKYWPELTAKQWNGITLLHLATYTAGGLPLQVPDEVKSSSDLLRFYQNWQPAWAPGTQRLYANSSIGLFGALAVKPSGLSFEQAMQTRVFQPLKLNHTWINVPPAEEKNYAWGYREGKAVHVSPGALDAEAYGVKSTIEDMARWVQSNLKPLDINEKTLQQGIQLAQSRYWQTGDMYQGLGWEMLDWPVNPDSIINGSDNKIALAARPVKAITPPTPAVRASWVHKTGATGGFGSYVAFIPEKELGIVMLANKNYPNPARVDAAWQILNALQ
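AmpC (5.3 nM in the dispensed reagent) in 20 mM phosphate pH 7.0 with 0.01% (detergent screen) or 0.0001% Triton X-100 was preincubated with compounds for 15 min at room temperature. Nitrocefin was then added from an 800 uM solution, and hydrolysis was followed at 480 nm.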
AmpC no deterg = qHTS Inhibitors of AmpC Beta-Lactamase (assay without detergent) | 330,000 tested, 0.52% active | Potency, µM (series often up to 57.1 µM), inactives show top-dose activity change, negative = inhibition, usual class: inhibitors | P00811 | AmpC nitrocefin hydrolysis, absorbance 480 nm, 0.0001% Triton;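 also: plate controls were no compound for no effect and no enzyme for full effect; nearly all actives have a fitted effect of over 20% in size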
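20 mM phosphate pH 7.0 + 0.01% (detergent screen) or 0.0001% Triton X-100; 5.3 nM AmpC reagent; cpd preinc 15 min RT; nitrocefin (800 uM stock) to start; A480 q20 s × 4 min; Activity was normalised to no-enzyme and no-compound control wells.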
MARV entry inh = qHTS for inhibitors of binding or entry into cells for Marburg Virus. 300,000 tested, 1.8% active. Marburg virus pseudotyped entry inhibition, cell reporter. AID 540276, 2011. Potency, µM (highest dose often 37.8 µM), without a hit: top-dose activity change, negative = inhibition, actives largely listed as inhibitors; calls by dose curve; tested in HEK293 cells
* = called active by the depositor; u = inconclusive; x = not tested or not shown; [ ] = dose if it differs, or a comment. Unless noted, calls follow the shape of the dose curve; as a rule, active = well fitted curve in the direction sought with a large enough effect; inconclusive = small, poorly fitted or top-dose-only effect, or another doubt; inactive = no such curve, though single readings can be large; an effect the other way counts as inactive or inconclusive. Unless noted, % is scaled to controls: 0 for no effect and ±100 for the full control effect; potency is read from the fitted curve at half-maximal effect.

SMILES	LASV entry inh	AMA1-RON2 inh	AmpC inh detg	AmpC no deterg	MARV entry inh
Cc1nc(N2CCCC2)c2c(C(=O)Nc3ccc(C)c(Cl)c3)c(C)oc2n1	22%[46.1 µM]	x	21%	x	x
CCc1nc(N)nc(N)c1-c1ccc(Cl)cc1	3.3µM*	0%	-10%	-45%	u
CC1(C)NCCN2C(=O)CS[C@H]21	x	x	x	x	16%[46.1 µM]
CCOC(=O)c1sc(N(Cc2ccccc2)C(=O)CCl)nc1C	18µM*	-8%	-2%	-3%	u
Cc1ccc(NC(=O)Cn2c(=O)cc(-c3ccccc3)c3c(C)nn(C)c32)c(Cl)c1	-14%[46.1 µM]	x	21%	x	x
O=C1c2ccccc2C(=O)N1OS(=O)(=O)c1ccccc1	5%	x	45µM*	-22%	2%
Oc1ccc2ccccc2c1N=Nc1ccc(F)cc1	-22%	1.4µM*	-13%	-21%	-2%
C[C@H](N)Cc1c[nH]c2ccc(OCc3cccs3)cc12	x	x	x	x	21µM*
NC(=S)c1ccc[n+]([C@@H]2O[C@@H](COP(=O)([O-])OP(=O)(O)OC[C@H]3O[C@@H](n4cnc5c(N)ncnc54)[C@H](OP(=O)(O)O)[C@@H]3O)C(O)C2O)c1 (stereo not given in full)	14%	x	x	x	23%
C[C@@H]1O[C@@H](O[C@H]2C[C@@H](O)[C@]3(CO)[C@H]4[C@H](O)C[C@]5(C)[C@@H]([C@@H]6COC(=O)C6)CC[C@]5(O)[C@@H]4CC[C@]3(O)C2)[C@H](O)[C@H](O)[C@H]1O	x	x	x	x	0.32µM*
CCOc1ccc(NC(=O)CCCc2cc(-c3ccc(OCC)cc3)on2)cc1	u	-1%	-19%	-12%	-21%[46.1 µM]
CCOC(=O)c1cnc(Nc2nc3ccccc3o2)nc1C	1.3µM*	33%	8%	-17%	4.1µM*
Cc1cccc(-c2ccc3ncnc(NCc4cccc(F)c4)c3c2)c1	x	x	1%	-35%	x
Cc1ccc(Cc2c(C)nc3nc(SCC(=O)NCCCN4CCOCC4)nn3c2C)cc1	-7%[46.1 µM]	-3%	10%	79%	8.9µM*
CC(OC(=O)/C=C/c1ccco1)C(=O)Nc1cccc([N+](=O)[O-])c1 (stereo not given)	-16%	-7%	5%	-28%	u
CCN(CC)S(=O)(=O)c1ccc2[nH]cc(C(=O)NCCN3CCCCCC3)c(=O)c2c1	u	0%	-5%	78%	-12%
CN(C)c1ccc(N=c2sc3ccccc3n2C)cc1	-4%	24µM*	-2%	29%	u
Cc1ccc(NC2=Nc3ccccc3CC2)cc1	u	-8%	0%	-12%	7.9µM*
CCOC(=O)C1(C(=O)OCC)CC2=C(C=CC3=C(C=C2)CC(C(=O)OCC)(C(=O)OCC)C3)C1	x	x	x	x	6%[14.2 µM]
CCOc1ccccc1NC(=O)CC1Nc2ccccc2NC1=O (stereo not given)	16%	-8%	9%	-29%	u
O=C1C(=O)c2ccccc2C(O)=C1CC=C(Cl)Cl	3.2µM*	u	x	x	u
Cc1ccc(-n2cc(CN3CCC(O)(c4ccccn4)CC3)c(-c3ccc(F)cc3)n2)cc1	u	-4%	0%	151%	4µM*
COc1cc(/C=C(\C#N)C(=O)Nc2nnc(C(F)(F)F)s2)ccc1OCc1ccc(C(F)(F)F)cc1C(F)(F)F	15µM*	x	x	x	-19%
CC(O)C1C=CC=CC(=O)OC2CC3OC4C5OC5(C)C(O)CC4(COC(=O)C(O)C(C)CCO1)C2(C)C31CO1 (stereo not given)	x	12%	x	x	0.13µM*
COC(=O)C1=C(C)N(Cc2ccccc2)C(=O)NC1c1cccc(F)c1 (stereo not given)	x	x	x	x	3%[14.2 µM]
SMILES	LASV entry inh	AMA1-RON2 inh	AmpC inh detg	AmpC no deterg	MARV entry inh
Cc1cc(/C=C2/C(=O)NN(c3ccccc3)C2=O)c(C)n1-c1cccc(O)c1	4µM*	-11%	-4%	-52%	u
Nc1nccnc1C(=O)OCC(=O)C12CC3CC(CC(C3)C1)C2	16%	-7%	u	-22%	1%[46.1 µM]
CC(=NCc1ccco1)c1c(O)n(C2CCCCC2)c(=O)[nH]c1=O	2%	-7%	u	-28%	18%
Cc1cc(C)n(CCCN2CCC(C(=O)Nc3cccc(-c4cccc(F)c4)c3)CC2)n1	-8%	1%	-2%	158%	13µM*
CCN(CC)CCN(C(=O)c1ccc2c(c1)CCCC2)c1nc2ccc(C)cc2s1	u	-13%	-8%	69%	10µM*
C[C@]12CC[C@H](O)C[C@H]1CC[C@@H]1[C@@H]2CC[C@]2(C)[C@@H](C3=CC(=O)OC3)CC[C@]12O	x	-8%	-1%	-19%	x
O=C1Nc2ccc(C(=O)c3ccco3)cc2/C1=C/c1cc(Cl)c(O)c(Cl)c1	3.1µM*	x	x	x	x
CCc1ccc2[nH]c(=O)c(CN(CCCN3CCOCC3)C(=O)Nc3cccc(Cl)c3)cc2c1	u	-3%	-8%	191%	18µM*
Cc1cc(C)cc(-n2cnc3cc(C(=O)NCCc4ccccc4)ccc32)c1	3%[46.1 µM]	x	-1%	x	x
COCC1CCN(Cc2cn(Cc3ccccc3)nc2-c2cc3ccccc3o2)CC1	u	0%	-1%	190%	u
O=C(CSc1nc(=O)[nH]c2c1CCCC2)Nc1ccccc1C(F)(F)F	-28%[46.1 µM]	x	8%	x	x
CC(C)(C)C(=O)N1CCc2cc(-c3csc(N)n3)ccc21	2µM*	0%	-9%	-32%	u
CC(C)(C)C1CCc2c(sc(NC(=O)c3cc4ccccc4c(=O)o3)c2C(N)=O)C1 (stereo not given)	u	x	4%	x	10%[46.1 µM]
N#Cc1c(Nc2ccccc2)[n+]([O-])c2ccc(Cl)cc2[n+]1[O-]	3.2µM*	34%	x	x	u
CCCCCCCC/C=C\CCCCCCCC(=O)NCc1ccc(O)c(OC)c1	u	x	x	x	-15%
COc1ccc(CCn2c(C)cc3c(c2=O)[C@H](c2ccc4c(c2)OCO4)C(C#N)=C(N)O3)cc1OC	x	x	x	x	-28%
Cc1cc(O)c(C(C[N+](=O)[O-])c2ccc(Cl)cc2)c(=O)o1 (stereo not given)	-1%	10%	1%	-20%	0%
COc1ccc(-c2nn(C)c3sc(C(=O)Nc4cc(OC)c(OC)c(OC)c4)cc23)cc1OC	u	x	-3%	x	u
COc1ccc(OC)c([C@H]2C(C(=O)c3sc(C)nc3C)=C(O)C(=O)N2CCN2CCOCC2)c1	x	x	x	x	-11%[46.1 µM]
Cc1ccc(C(=O)Nc2ccccc2C(=O)Nc2ccccn2)cc1Cl	3%	-10%	u	-10%	13µM*
COc1ccc(CN(C(=O)c2snc(C(N)=O)c2N)C(C(=O)NC2CCCC2)c2ccc(OC)c(OC)c2)cc1 (stereo not given)	-14%[46.1 µM]	-8%	-6%	137%	-22%[46.1 µM]
Cc1cc(N2CCN(C(=O)c3ccco3)CC2)nc(-c2ccccc2)n1	11µM*	16%	10%	121%	u
CCN(C(=O)c1cn(-c2cccc(OC)c2)c(=O)c2ccccc12)c1ccccc1C	-8%[46.1 µM]	x	12%	x	x
Oc1ccccc1Nc1nc(NCc2ccco2)c2ccccc2n1	x	27%	-5%	-46%	x
CCOc1cc(C2CC(=O)Nc3c2c(=O)nc(SCc2cccc(Cl)c2)n3C)ccc1O (stereo not given)	-1%[46.1 µM]	x	2%	x	2%[46.1 µM]
